# Compound activity from PubChem.
# The list is not random: actives were taken first. Their share in the collection is about 9.8%.
# CBFb RUNX1 block: inhibitors of human CBF-beta and RUNX1 interaction; Q01196+Q13951; AlphaScreen CBFb-His/RUNX1-biotin binding, biochemical; Potency, µM (highest dose often 59.8 µM), for the others: top-dose activity, negative = inhibition, usual class: inhibitors; 230,000 tested, under 10 active; AID 1477; active = well fitted curve in the direction sought with a large enough effect; inconclusive = small, poorly fitted or top-dose-only effect, or another doubt; inactive = no such curve, though single readings can be large; an effect the other way counts as inactive or inconclusive; also: % of control where 0% means no effect
#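 CBF-beta (His) and RUNX1 (biotin), 30 nM each; 20 min preassociation; + compound, 15 min; + beads 50 ng each (Ni, streptavidin), 90 min; RT; AlphaScreen read.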
# HTT aggregate: mutant huntingtin aggregation inhibition. PC12 HttQ103-GFP aggregates, Acumen cytometry, 40 h. Potency, µM (series often up to 46.1 µM), inactives show at the top dose activity change, negative = inhibition, actives largely listed as inhibitors. 220,000 tested, 1.1% active. AID 1688; active = well fitted curve in the direction sought with a large enough effect; inconclusive = small, poorly fitted or top-dose-only effect, or another doubt; inactive = no such curve, though single readings can be large; an effect the other way counts as inactive or inconclusive; also: potency is read from the fitted curve at half-maximal effect; % is scaled to controls: 0 for no effect and ±100 for the full control effect; nearly all actives have a fitted effect of over 60% in size
#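 Steps: seed 1500 PC12 HTTQ103-GFP cells/well; add tebufenozide, 100 nM final; add compound titration; add ATPLite reagent; quantify GFP aggregates by laser scanning cytometry.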
# HPGD block: inhibitors of human 15-hydroxyprostaglandin dehydrogenase (HPGD); P15428; purified HPGD, NADH fluorescence kinetic, PGE2 substrate; Potency, µM, without a hit: top-dose activity change, negative = inhibition, most hits filed as inhibitors; 150,000 tested, 4.3% active; also: potency is read from the fitted curve at half-maximal effect; % is scaled to controls: 0 for no effect and ±100 for the full control effect
#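 20 nM HPGD preincubated 15 min at room temperature with compound in 50 mM Tris-HCl pH 8, 0.01% Tween 20. Started with 1 mM NAD+ and 30 uM prostaglandin E2; NADH fluorescence (360/450 nm) read 5 times over 30-s intervals, last minus first.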
# KDM4E inh: inhibitors of human JMJD2E histone demethylase. B2RXH2. JMJD2E catalytic domain, FDH-coupled NADH fluorescence (FDH is formaldehyde dehydrogenase). Potency, µM (series often up to 57.1 µM), without a hit: at the highest dose activity change, negative = inhibition, hits mostly inhibitors. 230,000 tested, 1.6% active;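 also: potency is read from the fitted curve at half-maximal effect; 0% = wells with enzyme and -100% = buffer wells without enzyme; nearly all actives have a fitted effect of over 50% in size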
# Target sequence (B2RXH2 1-337 limits assumed): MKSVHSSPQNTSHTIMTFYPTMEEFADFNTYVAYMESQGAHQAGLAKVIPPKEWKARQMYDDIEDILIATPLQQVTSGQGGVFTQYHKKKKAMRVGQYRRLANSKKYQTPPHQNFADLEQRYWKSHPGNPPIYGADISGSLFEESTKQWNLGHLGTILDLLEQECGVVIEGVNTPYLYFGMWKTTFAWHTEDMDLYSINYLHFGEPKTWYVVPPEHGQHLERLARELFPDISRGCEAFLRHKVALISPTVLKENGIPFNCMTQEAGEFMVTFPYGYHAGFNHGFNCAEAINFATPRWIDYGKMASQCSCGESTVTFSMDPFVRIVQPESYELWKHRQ
# ALDH1A1 inh: inhibitors of human aldehyde dehydrogenase 1A1 | P00352 | Purified ALDH1A1, NADH fluorescence, propionaldehyde substrate | Potency, µM (titrated, usually from 75.3 µM), inactives show at the top dose activity, negative = inhibition, actives largely listed as inhibitors | 220,000 tested, 7.3% active;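 also: potency is read from the fitted curve at half-maximal effect; plate controls were no enzyme wells and a reference inhibitor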
# Target sequence (P00352 whole entry, looked up): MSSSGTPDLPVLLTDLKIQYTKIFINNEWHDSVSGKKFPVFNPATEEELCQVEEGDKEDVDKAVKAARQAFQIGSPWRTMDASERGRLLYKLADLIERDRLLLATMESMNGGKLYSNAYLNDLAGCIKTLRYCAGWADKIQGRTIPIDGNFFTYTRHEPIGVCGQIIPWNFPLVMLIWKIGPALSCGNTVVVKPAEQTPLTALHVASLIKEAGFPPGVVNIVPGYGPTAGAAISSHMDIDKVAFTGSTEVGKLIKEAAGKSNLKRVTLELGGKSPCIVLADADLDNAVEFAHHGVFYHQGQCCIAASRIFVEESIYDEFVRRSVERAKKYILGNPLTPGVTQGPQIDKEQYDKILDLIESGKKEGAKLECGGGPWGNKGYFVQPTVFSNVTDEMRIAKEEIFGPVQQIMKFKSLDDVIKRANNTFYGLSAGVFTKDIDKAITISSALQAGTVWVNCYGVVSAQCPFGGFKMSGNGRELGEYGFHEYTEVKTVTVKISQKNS
# HTT cytoprotect: protects HTT-Q103 PC12 cells, measured by ATP; PC12 HTT-Q103 induced, cytoprotection, ATP luminescence, 40 h; 230,000 tested, 0.14% active; Potency, µM (series often up to 56.4 µM), without a hit: cytoprotection (ATP increase), most hits filed as activators; active = well fitted curve in the direction sought with a large enough effect; inconclusive = small, poorly fitted or top-dose-only effect, or another doubt; inactive = no such curve, though single readings can be large; an effect the other way counts as inactive or inconclusive; also: potency is read from the fitted curve at half-maximal effect; % of control where 0% means no effect; nearly all actives have a fitted effect of over 45% in size
#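 PC12 cells with ecdysone-inducible HTT exon 1 Q103-GFP, induced with 100 nM tebufenozide and co-treated with library compounds in a dose series (1536-well, 1500 cells/well). Cytoprotection read as ATP content by ATPlite luminescence.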
# Numbers without * were called inactive; ? = inconclusive; nt = no result given; [ ] = another dose, or the depositor's remark. Unless noted, calls follow the shape of the dose curve; as a rule, active = well fitted inhibition curve with a large enough effect (not every such curve was filed as active); inconclusive = small, poorly fitted or top-dose-only effect, or another doubt; inactive = no such curve, though single readings can be large or run the other way.
SMILES,CBFb RUNX1 block,HTT aggregate,HPGD block,KDM4E inh,ALDH1A1 inh,HTT cytoprotect
CC(C)C=O,-0.2%[21.7 µM],nt,-4.6%,nt,-15.0%,-5.6%
Cc1cc(C)n(C(=O)CCNC(=O)c2ccccc2Br)n1,4.6%,5.3%,7.94µM*,3.5%,-1.2%,4.0%
Cc1ccccc1C(=O)NCC(=O)NNC(=S)NC(=O)c1ccccc1,-2.1%,-12.4%,-19.2%,-1.9%,?,nt
COc1cc(/C=C/C(=O)O)ccc1OS(=O)(=O)c1cc(C)ccc1C,0.9%,21.6%,nt,-5.4%,11.5%,nt
N#Cc1c(-c2ccc(F)cc2)noc1N,-1.5%,13.7%,-8.1%,0.3%,3.9%,?
CCCCCCNCc1ccc(Br)cc1,5.5%,14.3%,nt,1.0%,2.6%,-4.5%
COc1ccccc1NC(=O)CSc1nc(C)c2c(c1C#N)CCCC2,-2.3%,11.6%,-19.0%,2.7%,1.2%,-9.8%
O=C(NNc1ccccc1)C(=O)NNS(=O)(=O)c1ccc(CCCl)cc1,1.9%,-2.8%[9.22 µM],nt,-6.0%,6.31µM*,-0.3%[10 µM]
Cc1ccc(Cn2nnc3c(=O)n(Cc4cc(C)ccc4C)cnc32)cc1,-6.0%,-12.0%,3.98µM*,-9.4%,5.6%,-8.6%[10 µM]
COc1cccc(/C=N/NC(=O)c2ccc(=O)n(C)c2)c1O,?,7.94µM*,-9.2%,11.2µM*,12.4%,-84.0%[10 µM]
Nc1ccc2c(c1)C(=O)c1ccccc1C2=O,-14.9%[21.7 µM],nt,-7.7%,nt,?,-40.8%
O=C(O)C1C2C=CC(O2)C1C(=O)NCCCn1ccnc1 (stereo not given),-13.3%,6.8%,nt,?,?,-15.4%
CC(C)(C)c1ccc(OCC(=O)N2CCCCCC2)c(Br)c1,3.9%,?,nt,2.7%,?,6.8%
C/C=C/c1ccc(OCCCNC(C)CC)c(OC)c1 (stereo not given),4.2%,11.6%,-8.9%,?,15.8µM*,9.2%
COc1ccc(C(Nc2ccc(S(=O)(=O)NCC3CCCO3)cc2)C(=O)NC(C)(C)C)cc1OC (stereo not given),2.5%,-9.2%[9.22 µM],nt,-13.7%,?,0.1%[10 µM]
CN(C)c1ccc(C=C2C(=O)OC(C)(C(C)(C)C)OC2=O)cc1 (stereo not given),-2.1%,4.7%,10µM*,-10.2%,0.398µM*,-8.8%
CCCn1cc(SCC(=O)NCC2CCCO2)c2ccccc21 (stereo not given),3.9%,-4.3%,?,3.7%,?,-4.6%[10 µM]
O=C(COC(=O)c1n[nH]c2ccccc12)NC(=O)NC12CC3CC(CC(C3)C1)C2,-15.0%,10.9%,-10.6%,-9.6%,2.5%,-1.0%[10 µM]
NC(=O)c1cc(C(=O)c2cccc(Cl)c2Cl)c[nH]1,4.7%,-20.9%,nt,3.9%,?,-3.5%
COc1ccc(-n2nnnc2SCC(=O)c2cccc(OC)c2)cc1,6.9%,-13.2%,-7.5%,8.0%,2.7%,-35.9%
Cc1nc(CNC(=O)CC2C(=O)NCCN2Cc2ccoc2)nc2c1CCCC2 (stereo not given),7.1%,-24.7%[9.22 µM],nt,-4.8%,nt,-11.7%[10 µM]
Cn1cc(Br)c(-c2cccc(N3C(=O)CCCC3=O)c2)n1,-0.5%,26.1%[9.22 µM],nt,0.9%,nt,26.4%[10 µM]
CC(C)C(=O)c1ccc(O)c(O)c1,-1.1%,-14.2%[9.22 µM],nt,25.1µM*,nt,23.5%[10 µM]
CC(C)(C)c1csc(NC(=O)c2ccc3nccnc3c2)n1,-6.3%,-18.6%,10µM*,?,?,-37.2%
NC(=O)Cc1nc2scc(-c3ccccc3)c2c(=O)[nH]1,-3.6%,-3.0%[9.22 µM],nt,-26.8%,12.6µM*,-10.9%
SMILES,CBFb RUNX1 block,HTT aggregate,HPGD block,KDM4E inh,ALDH1A1 inh,HTT cytoprotect
Cc1ccsc1CN(C)C(=O)CCc1nnc(COc2ccccc2)o1,-0.7%,28.5%[9.22 µM],nt,-15.2%,-7.8%,25.1%[10 µM]
O=C(CN1CCN(C(=O)c2c(F)cccc2F)CC1)Nc1ccccc1F,9.7%,-13.7%,-1.7%,0.8%,25.1µM*,8.3%
Cc1ccc(Cn2nnc3c(=O)n(Cc4cccc(C)c4)cnc32)cc1,3.7%,2.4%,5.01µM*,-0.7%,6.3%,17.3%[10 µM]
CCNc1nc(N)nc(Oc2ccc(OCCOc3ccc(Cl)cc3Cl)nn2)n1,8.0%,2.1%,1µM*,2.0%,-2.5%,-21.9%[0.074 µM]
CCN1c2ccccc2N(C)C1(C)c1ccccc1 (stereo not given),-27.3%,12.6µM*,-6.8%,?,-7.0%,16.1%[10 µM]
O=C(CSCc1ccc(Cl)cc1)N/N=C/c1ccco1,-2.0%,-7.4%,nt,-6.4%,?,-18.2%
Cc1ccc(N2CCN(C(=S)c3ccc(-c4cccc([N+](=O)[O-])c4)o3)CC2)cc1,-3.0%,-27.3%,nt,?,3.16µM*,-20.4%
Cc1ccc2c(c1)C(c1ccccc1)N(C(=O)c1ccc(Br)o1)CC(=O)N2 (stereo not given),-11.9%,-15.0%,-0.6%,-7.2%,-15.7%,-27.4%
CCOC(=O)C(C)(C)N(Cc1cccc(C)c1)S(=O)(=O)c1ccc(Cl)c([N+](=O)[O-])c1,-5.8%,-6.7%,-9.9%,-0.8%,1.7%,-8.5%[10 µM]
COc1cc(/C=N/NC(=O)c2cccnc2)ccc1OS(=O)(=O)c1ccc(F)cc1,8.5%,-19.5%,-12.1%,-1.9%,3.6%,3.7%[10 µM]
NNS(=O)(=O)c1cc(C(=O)O)cc(C(=O)O)c1,nt,nt,-5.0%,nt,-10.0%[13.5 µM],-0.2%[10 µM]
CC(C)OC(=O)n1c(=S)oc2ccccc21,-0.9%,5.3%[9.22 µM],?,-3.7%,7.08µM*,7.5%
CCCCn1c(SCC(=O)c2ccccc2)nc2ccsc2c1=O,1.1%,-17.6%,-1.2%,-2.6%,7.08µM*,11.0%[10 µM]
CCc1ccc(C(=O)/C=C/c2ccc([N+](=O)[O-])o2)cc1,-21.1%,?,-24.0%,-21.1%,3.55µM*,3.3%[10 µM]
O=C(c1ccco1)N1CCN(C(c2ccccc2)c2nnnn2Cc2cccs2)CC1 (stereo not given),-1.2%,-10.5%,-3.8%,1.3%,2.24µM*,-17.9%
CCC(c1nc2ccccc2c(=O)n1-c1nc2ccccc2s1)N1C(=O)c2ccccc2C1=O (stereo not given),-4.7%,-1.4%,1.4%,1.7%,7.5%,-1.0%[10 µM]
Nc1nonc1C(=O)N/N=C/c1cc(Br)ccc1O,?,?,nt,3.55µM*,3.9%,-178.0%
O=[N+]([O-])c1ccc(OCCO)c(P(=O)(c2ccccc2)c2ccccc2)c1,0.4%,0.6%[9.22 µM],nt,-6.1%,nt,1.1%[10 µM]
CCOC(=O)c1ccc(-n2c(CN3CCC(O)CC3)nc3ccc([N+](=O)[O-])cc3c2=O)cc1,-2.6%,6.5%,nt,-16.9%,?,-7.6%
C[C@H](N)c1nnc(SCC(=O)c2ccc(Cl)cc2)o1,-0.6%,1.3%,-14.0%,-1.6%,20µM*,15.7%
O=C(c1c[nH]c(C(=O)C(Cl)(Cl)Cl)c1)c1ccccc1Br,-2.6%,4.7%,nt,4.9%,1.78µM*,-11.6%[10 µM]
O=C1NCCn2ccc(=O)cc21,8.9%,-11.3%[9.22 µM],nt,-10.0%,?,-0.9%[10 µM]
O=C(c1ccc2c(=O)n(C3CCCC3)c(=S)[nH]c2c1)N1CCCCCC1,-2.8%,27.2%,nt,-0.3%,?,-20.5%
Cc1ccc(-n2c(C)nc3oc4ccccc4c(=O)c3c2=O)cc1,-6.9%,0.1%,?,1.5%,28.2µM*,-8.0%
